These results are taken from PubChem BioAssay (NCATS).

Test [1] in a line: qHTS of pediatric cancer cell lines to identify multiple opportunities for drug repurposing: Confirmatory screen for Rh41 cells (AID 1347123).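 Further: 48 h compound exposure; nearly all actives have a fitted effect of over 60% in size.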 Further: potency means the concentration at half of the fitted maximal effect. As to conditions: Rh41 rhabdomyosarcoma cells, viability/cytotoxicity qHTS; series mostly up to 45.9 µM. The gist of the method: (§1)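 Cells (500-1,000/well) rested 5 h, then received compounds for 48 h; metabolically active cells were measured by CellTiter-Glo luminescence. Final concentrations spanned up to 46 µM (MIPE, 11-point) or 0.59 nM-46 µM (NPC, 8-point) in primary screens, 11-point in follow-ups.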
A general note: qHTS replaces the single test concentration by a dilution series.

A short description of test [2]: qHTS of pediatric cancer cell lines to identify multiple opportunities for drug repurposing: Confirmatory screen for RD cells (AID 1347124).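 Further: cells exposed to compound for 48 h before viability readout; nearly all actives have a fitted effect of over 65% in size.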 Further: potency means the concentration at half of the fitted maximal effect. As to conditions: RD rhabdomyosarcoma cell viability; series mostly up to 45.9 µM. In outline:
as §1

A short description of test [3]: qHTS of pediatric cancer cell lines to identify multiple opportunities for drug repurposing: Confirmatory screen for Rh18 cells (AID 1347125). Further: nearly all actives have a fitted effect of over 55% in size. Further: potency means the concentration at half of the fitted maximal effect. As to conditions: Rh18 rhabdomyosarcoma cells, viability; series mostly up to 45.9 µM. In outline: as §1
Test [4] is described as follows: qHTS of pediatric cancer cell lines to identify multiple opportunities for drug repurposing: Confirmatory screen for Rh30 cells (AID 1347126). Further: nearly all actives have a fitted effect of over 55% in size. Further: potency means the concentration at half of the fitted maximal effect. Conditions: Rh30 rhabdomyosarcoma cell viability; series mostly up to 45.9 µM. In outline: as §1
Test [5] is described as follows: qHTS of pediatric cancer cell lines to identify multiple opportunities for drug repurposing: Confirmatory screen for OHS-50 cells (AID 1347128).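 Further: compound exposure lasted 48 h at 37 degrees C; nearly all actives have a fitted effect of over 55% in size.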 Further: potency means the concentration at half of the fitted maximal effect. As to conditions: OHS-50 osteosarcoma cells viability; series mostly up to 45.9 µM. The gist of the method: as §1
A short description of test [6]: qHTS of pediatric cancer cell lines to identify multiple opportunities for drug repurposing: Confirmatory screen for SK-N-SH cells (AID 1347129).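 Further: cells exposed to compound for 48 h before viability read; nearly all actives have a fitted effect of over 60% in size.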 Further: potency means the concentration at half of the fitted maximal effect. Conditions: SK-N-SH neuroblastoma cell viability; series mostly up to 46.1 µM. The gist of the method:
as §1

Test [7] concerns Zika virus NS2B-NS3 protease (linked construct). Briefly: Primary screen NINDS Rhodamine qHTS for Zika virus inhibitors (AID 1347160). Further: nearly all actives have a fitted effect of over 55% in size. As to conditions: purified NS2B-NS3 protease, Rhodamine110 substrate fluorescence; series mostly up to 57.1 µM. In outline: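 Aprotinin served as in-plate control. Conditions: 25 nM linked NS2B-NS3, pH 8.0 Tris buffer, titrated compounds, 15 min preincubation and 15 min reaction with 1.5 microM Rhod110 substrate at room temperature.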

Test [8] deals with Zika virus NS2B-NS3 protease. Nature of the test: Primary screen GU AMC qHTS for Zika virus inhibitors (AID 1347154). Further: nearly all actives have a fitted effect of over 70% in size. Conditions: Zika NS2B-NS3 unlinked protease, AMC fluorogenic substrate; series mostly up to 54.1 µM. The gist of the method:
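Fluorogenic AMC-substrate cleavage by noncovalent NS2B-NS3 protease complex (25 nM, pH 8.0 Tris buffer with Tween 20) followed for 15 minutes at room temperature (~20% conversion). Percent inhibition from ex340/em450 signal change, fitted by 4-parameter Hill equation.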

In test [9] the test system is Zika virus NS2B-NS3 protease (unlinked complex). Nature of the test: Primary screen GU Rhodamine qHTS for Zika virus inhibitors: Unlinked NS2B-NS3 protease assay (AID 1347159). Further: nearly all actives have a fitted effect of over 60% in size. Conditions: Recombinant ZIKV NS2B-NS3 protease, Rhodamine110 substrate fluorescence; series mostly up to 107 µM. In outline: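 Buffer 10 mM Tris-HCl pH 8.0, 0.01% Tween 20. Unlinked protease 25 nM; compound preincubation 15 min, RT, protected from light. Substrate Rhod110, 1.5 microM; ~15% conversion in 15 min.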

Values joined by “and” are separate entries in the source; they are usually repeats but may differ in a detail not shown here. Equal entries are not always repeated. Inconclusive results are not listed. Active and inactive are the calls of the source. The call rests on the fitted dose curve; in most records, active means well fitted curve in the direction sought with a large enough effect; inconclusive means small, poorly fitted or top-dose-only effect, or another doubt; inactive means no such curve, though single readings can be large; an effect the other way counts as inactive or inconclusive.

`COc1ncc(-c2ccc3nccc(-c4ccnnc4)c3c2)cc1NS(=O)(=O)c1ccc(F)cc1F`: the Potency is 36.9 nM (active) in test [1]; 104 nM (active) in test [3]; 41.4 nM (active) in test [4]; 233 nM (active) in test [5]; 187 nM (active) in test [6]. In addition, the Potency entry in test [2] and in test [7] was “inactive” in each case.

`CNC1CCC(N(Cc2cccc(-c3ccncc3)c2)C(=O)c2sc3c(F)ccc(F)c3c2Cl)CC1` (configuration not stated): the Potency in [1] was 10400 nM (active); in test [4], 23300 nM (active). Further, the Potency entry in test [3], in [6], in test [8], in test [9] and in test [7] was “inactive” each time.

Regarding `N[C@@]1(C(=O)O)CS(=O)(=O)[C@H]2[C@H](C(=O)O)[C@H]21`, the Potency entry in [1], in test [2], in test [3], in test [4], in test [6] and in test [8] was “inactive” throughout. The Potency in test [5] was 928 nM (active).

In the case of `COc1cc(N2CCC(N3CCN(C)CC3)CC2)ccc1Nc1ncc(Cl)c(Nc2ccccc2S(=O)(=O)C(C)C)n1`, the Potency was 329 nM (active) in [1]; 1040 nM (active) in [2]; 3290 nM (active) in test [3]; 737 nM (active) in [4]; 2330 nM (active) in test [5]; 833 nM (active) in test [6]. The Potency entry in [8], in test [9] and in test [7] was “inactive” in each case.

`CC1(C)O[C@H]2C[C@@H]3[C@H]4CCC5=CC(=O)C=C[C@]5(C)[C@@]4(F)[C@@H](O)C[C@]3(C)[C@]2(C(=O)CO)O1`: the Potency result in test [1], in test [2], in [3], in test [4], in [5] and in test [6] was “inactive” each time. In addition, in test [8], the Potency entry is “inactive”.

As for `CC[C@]1(O)C[C@@H]2CN(CCc3c([nH]c4ccccc34)[C@@](C(=O)OC)(c3cc4c(cc3OC)N(C)[C@H]3[C@@](O)(C(=O)OC)[C@H](OC(C)=O)[C@]5(CC)C=CCN6CC[C@]43[C@@H]65)C2)C1`, the Potency is 82.7 nM (active) and 104 nM (active) in test [1]; 1170 nM (active) in test [2]; 148 nM (active) in test [6]. Moreover, the Potency entry in test [8] and in test [7] was “inactive” in each case.
